In PubChem BioAssay AID623911 (Vanderbilt High Throughput Screening Facility, 2012) one finds manual score data, which are given here for 108 compounds.

Hit rate of the full screen: of about 2,100 compounds, about 770 (37%) were called active.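 Rule for the calls: active = by-eye trace score of 1 for enhancers or -1 for inhibitors, so actives lie on both sides (some results past the limit were not filed as active); inactive = score 0, or 3 fluorescent, or 4 baseline rise.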 Some of the results follow.

For the test, the target named is G protein-activated inward rectifier potassium channel 2 (Homo sapiens) + G protein-activated inward rectifier potassium channel 1 (Homo sapiens) (UniProt P48051+P48549). The test can be described thus: GIRK1/2 thallium flux modulators, retest, confirmation, cell-based, HEK293 rmGlu8/hGIRK1/2, FluoZin-2 (AID 623911). The note with it: HEK293 rmGlu8/hGIRK1/2, thallium flux FluoZin-2; actives lie on both sides; glutamate co-added at its EC20 level.
G protein-activated inward rectifier potassium channel 2 (Homo sapiens) + G protein-activated inward rectifier potassium channel 1 (Homo sapiens), sequence (P48051 whole entry, looked up): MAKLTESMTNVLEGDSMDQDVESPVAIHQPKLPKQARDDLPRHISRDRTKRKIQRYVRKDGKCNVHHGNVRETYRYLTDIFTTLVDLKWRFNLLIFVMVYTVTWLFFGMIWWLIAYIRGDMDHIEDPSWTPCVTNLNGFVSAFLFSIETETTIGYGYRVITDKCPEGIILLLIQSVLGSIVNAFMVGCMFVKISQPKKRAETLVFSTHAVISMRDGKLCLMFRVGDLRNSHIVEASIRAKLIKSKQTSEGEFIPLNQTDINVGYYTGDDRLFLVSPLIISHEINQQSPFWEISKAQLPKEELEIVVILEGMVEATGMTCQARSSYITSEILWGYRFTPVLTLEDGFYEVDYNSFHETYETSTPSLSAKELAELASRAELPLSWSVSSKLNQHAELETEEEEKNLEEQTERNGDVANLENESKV
G protein-activated inward rectifier potassium channel 2 (Homo sapiens) + G protein-activated inward rectifier potassium channel 1 (Homo sapiens), sequence (P48549 whole entry, looked up): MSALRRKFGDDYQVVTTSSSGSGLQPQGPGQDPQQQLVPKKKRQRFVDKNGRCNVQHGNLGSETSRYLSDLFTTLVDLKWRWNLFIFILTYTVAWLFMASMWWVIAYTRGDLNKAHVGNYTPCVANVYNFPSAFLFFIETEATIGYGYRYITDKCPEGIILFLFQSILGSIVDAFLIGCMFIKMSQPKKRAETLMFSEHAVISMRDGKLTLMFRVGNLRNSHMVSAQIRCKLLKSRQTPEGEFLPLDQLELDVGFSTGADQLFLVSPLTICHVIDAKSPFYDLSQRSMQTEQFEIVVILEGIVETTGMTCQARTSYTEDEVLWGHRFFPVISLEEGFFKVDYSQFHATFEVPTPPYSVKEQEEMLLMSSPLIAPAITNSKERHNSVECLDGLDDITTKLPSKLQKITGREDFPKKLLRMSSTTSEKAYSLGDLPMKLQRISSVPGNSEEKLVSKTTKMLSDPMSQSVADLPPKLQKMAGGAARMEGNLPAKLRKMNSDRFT
In the case of `CCOc1ccc(NC(=O)CCC(=O)c2ccc(-c3ccccc3)cc2)cc1`, the manual score was 0 (inactive). For `N=C1/C(=C/c2cccs2)C(=O)N=C2SN=C(SCc3ccccc3)N12` the value was 1 (active); for `CNC(=S)N1CCN(c2ccc(OC)cc2)CC1`, 0 (inactive); for `CCOC(=O)CC1=C(C(=O)OCC)C(c2cccs2)C(C#N)=C(N)O1` (stereo not drawn), 0 (inactive). Consider `C=COCCNC(=O)Nc1ccc(Cl)c(Cl)c1`, for which the manual score was 0.5 (inactive).

With `Cc1ccc(NC(=S)N/N=C/c2c(Cl)cccc2Cl)c(C)c1`, the manual score was 0 (inactive).

For the compound `Clc1ccccc1-c1nnc2sc(-c3ccc4c(c3)OCO4)nn12`, the manual score is 0 (inactive). `Cc1sc2c(c1C)CN(C1CC(C)(C)NC(C)(C)C1)CN2C(=O)c1ccco1`: the manual score is -1 (active).

As to `CC(C)(C)c1ccc(SCC(N)=O)cc1`, the manual score is 0 (inactive).

For `O=C(Nc1cccc(S(=O)(=O)c2cccc(NC(=O)C3CC3)c2)c1)C1CC1`, the manual score was 0 (inactive).

For the compound `Cc1onc(-c2ccccc2)c1C(=O)NNC(=S)NC(=O)c1ccc(Br)cc1`, the manual score was 1 (active). For the compound `Cc1nccn1CCc1nc(N)nc(N)n1`, the manual score was 0 (inactive). For `CCSc1nnc(NC(=O)NC(CC)(C(F)(F)F)C(F)(F)F)s1` the value was 1 (active); for `COc1ccccc1NC(=O)c1ccc(S(=O)(=O)N2CCCC2)cc1`, 0 (inactive). As for `CSC1=N/C(=C\c2ccc(Br)o2)C(=O)S1`, the manual score was 0 (inactive). For `CCc1sc(NC(=O)CN2CCOCC2)nc1-c1ccccc1`, the manual score was 0 (inactive). Under `CC1(C)CC2CC(C)(CN2C(=S)NC(=O)c2ccccc2Cl)C1` (stereo not drawn) stands 1 (active); under `CCCn1c(=N)n(CCOc2ccc(OC)cc2)c2ccccc21`, -1 (active). Under `COc1ccc2nc3oc(C(=O)Nc4ccc(OC)c(OC)c4)cc3cc2c1` stands 0 (inactive). As for `Cc1ccc2cccc(NC(=S)NC(=O)c3ccnn3C)c2n1`, the manual score is 0 (inactive).

For `CCOC(=O)Cn1c(=O)oc2cc(S(=O)(=O)Nc3ccc(N(CC)CC)cc3C)ccc21`, the manual score was 0 (inactive). For `CCCSc1nc2sc3c(c2c(=O)[nH]1)CCN(Cc1ccccc1)C3` the value was 3 (inactive); for `S=C(NCc1ccco1)N/N=C/c1ccc(Cl)cc1`, 0 (inactive); for `CCCCc1cc(=O)oc2cc(C)cc(O)c12`, -1 (active). In the case of `CCC(C)(C)n1nnnc1C(c1ccccn1)N1CCCCC1` (stereo not drawn), the manual score is 0 (inactive).

Regarding `O=C1OC2(CCCCC2)OC(=O)C1=CNc1nc2ccccc2s1`, the manual score was 1 (active). Under `CN(C)S(=O)(=O)c1ccc(C(=O)Nc2nnc(-c3ccc4c(c3)CCCC4)o2)cc1` stands 0 (inactive); under `Cc1cccc(NC(=S)NNC(=O)c2csc3c2CCC(C)C3)c1` (stereo not drawn), 1 (active). For `Cc1ccccc1Cn1c(-c2cncs2)nc2ccccc21` the value was 0 (inactive); for `C=CCNC(=S)Nc1sc2c(c1C(=O)OCC)CC(C)(CC)OC2` (stereo not drawn), 1 (active). Under `COc1ccc(/C=C2\N=C(SC)NC2=O)cc1` stands 1 (active). `O=C(Nc1nnc(-c2ccco2)o1)c1ccc2ccccc2c1`: the manual score is 1 (active). For `Cc1ccc(-c2csc3nc[nH]c(=S)c23)cc1C`, the manual score was 1 (active). In the case of `Cc1nn(CC(=O)Nc2ccc(Cl)c(S(=O)(=O)N(C)C)c2)c(C)c1[N+](=O)[O-]`, the manual score is 1 (active). For `COC(=O)c1cc(NC(=O)c2ccoc2C)cc(C(=O)OC)c1` the value was 0 (inactive); for `Cc1ccc([N+](=O)[O-])cc1NC(=S)NC(=O)c1ccco1`, 1 (active); for `O=C(COc1ccccc1)NNC(=S)NC(=O)c1ccc(Cl)cc1Cl`, 1 (active). For the compound `NC1=NC2(CCCCC2)n2c(nc3ccccc32)N1`, the manual score was 0 (inactive). For the compound `CCC(C)n1c(=S)[nH]c2c(sc3ccc([N+](=O)[O-])cc32)c1=O` (stereo not drawn), the manual score is 1 (active). In the case of `O=C(C1CCN(S(=O)(=O)c2cccc3cccnc23)CC1)N1CC=C(c2ccccc2)CC1`, the manual score was -1 (active).

As for `O=C(Nc1ccccc1N1CCCCC1)c1ccccc1F`, the manual score was 0 (inactive). Under `COc1ccccc1OCC(O)Cn1c(=N)n(Cc2ccccc2)c2ccccc21` (stereo not drawn) stands -1 (active). For `O=C(COC(=O)CCC1CCCC1)Nc1nc2c(F)c(F)c(F)cc2s1` the value was 0.5 (inactive); for `CC(NC(=O)C1CC=CCC1C(=O)O)C1CC2CCC1C2` (stereo not drawn), 0 (inactive); for `Cc1ccc(C(=O)N/N=C(/CC(=O)c2cccs2)C(F)(F)F)cc1`, 1 (active). Under `COc1ccc(OC)c(S(=O)(=O)N(C)CC(=O)N2CCN(c3ccccc3F)CC2)c1` stands 0 (inactive); under `CCn1c(=S)[nH]c2cc(C(=O)OC)ccc2c1=O`, 0.5 (inactive); under `COc1cc(/C=C2\S/C(=N/S(=O)(=O)c3ccc(C)cc3)NC2=O)c([N+](=O)[O-])cc1OC`, 0 (inactive). Regarding `CSc1nc(Sc2ccccc2)c2ccccc2n1`, the manual score was 0 (inactive).

As to `Cc1ccc(/C=N/n2c(-c3cccs3)n[nH]c2=S)cc1`, the manual score was 1 (active). With `Cc1cc(C)c2c(c1)/C(=N/NC(=S)Nc1ccc(F)cc1)CCC2`, the manual score was 0 (inactive).

`O=C(NNC(=O)c1sccc1-n1cccc1)c1cccc(Cl)c1`: the manual score was 1 (active). As to `O=C(CSc1ccc2ccccc2c1Br)Nc1cccc(S(=O)(=O)NC2=NCCCCC2)c1`, the manual score was 0 (inactive). Under `Cc1ccccc1C(=O)NNC(=S)NC(=O)c1ccc(Cl)cc1Cl` stands 1 (active); under `CCC1CCCCN1C(=S)NC(=O)c1ccc([N+](=O)[O-])cc1` (stereo not drawn), 1 (active); under `O=C(NC(=S)NNC(=O)c1cccs1)c1ccc(Br)o1`, 1 (active).

Turning to `CC(C)Cn1cnc2c(c(-c3ccccc3)c(-c3ccccc3)n2Cc2ccco2)c1=N`, the manual score was -1 (active). Under `N=c1c2c(ncn1CCN1CCOCC1)Oc1ccc3ccccc3c1C2c1ccccc1` (stereo not drawn) stands -1 (active); under `Cc1cccc(C)c1NC(=S)NC(=O)c1ccccc1F`, 1 (active). Take `CSc1cccc(NC(=O)CN(c2ccccc2)S(=O)(=O)N(C)C)c1`: the manual score is 1 (active). Consider `CCN(CC)C(=O)CSc1ncnc2sc(-c3ccccc3)cc12`, for which the manual score was 0 (inactive). Under `S=C(NN=C(C1CC1)C1CC1)Nc1ccccc1` stands 0 (inactive). For `CCNC(=S)NNC(=O)c1cccn(Cc2ccc(Cl)cc2)c1=O` the value was 0 (inactive).

`Oc1c(Cl)cc(Cl)c2c1NCCC2`: the manual score is 0 (inactive).

As for `Cc1cc(N2CCN(c3ccccc3)CC2)nc(NCc2ccccc2)n1`, the manual score is 0 (inactive). Regarding `CC(Sc1nc2ccccc2c(=O)[nH]1)C(=O)O` (stereo not drawn), the manual score is 0 (inactive).

For `COc1ccc(OC)c(C2C(C(=O)c3cccs3)=C(O)C(=O)N2c2cc(C)on2)c1` (stereo not drawn), the manual score is 0 (inactive). Under `O=C(NC(=S)NCCc1ccccc1)c1ccccc1` stands 0 (inactive); under `COc1cccc(C(=O)NC(=S)Nc2ccc3c4c(cccc24)CC3)c1`, 0 (inactive). In the case of `CN(C)S(=O)(=O)c1cccc(NC(=O)COc2cccc(C#N)c2)c1`, the manual score is 0 (inactive).

Take `Cc1ccc(N2C(=S)N=C(Nc3ccccc3C)C23CCOC(C)(C)C3)cc1` (stereo not drawn): the manual score was 1 (active). For `O=C(C1CCC(Cn2c(=S)[nH]c3ccccc3c2=O)CC1)N1CCN(c2ccccc2)CC1` (stereo not drawn) the value was 0 (inactive); for `CCOC(=O)CSc1cc(CSc2ccccc2)nc(-c2ccccc2)n1`, 0 (inactive).

As to `O=C(COC(=O)C1CC2C=CC1C2)Nc1ccc2c(c1)OC(F)(F)O2` (stereo not drawn), the manual score was 0 (inactive). Regarding `N#Cc1c(N2CCN(C(=O)c3ccccc3)CC2)nc(-c2ccccc2)c2c1CCCC2`, the manual score was 0 (inactive).

In the case of `N=c1c2c(-c3ccccc3)c(-c3ccccc3)n(Cc3ccccc3)c2ncn1CCCO`, the manual score is -1 (active). For `COc1ccc(NC(=O)C(=O)NNC(=O)c2cccs2)cc1` the value was 1 (active); for `Cn1c(-c2sc3ccccc3c2Cl)n[nH]c1=S`, 0 (inactive); for `CCOC(=O)/C(=C\C=C1/Sc2cc(OCC)c(OCC)cc2N1CC)C(C)=O`, 3 (inactive). For the compound `COc1cccc(NC(=O)CSc2nc(N)cc(N)n2)c1`, the manual score is 0 (inactive). Under `CCOC(=O)C(C(=O)OCC)c1cc(Br)c2noc3c2c1C(=O)c1ccccc1-3` stands 3 (inactive); under `CC(C)CCNC(=O)C(C)N(Cc1ccc(F)cc1)C(=O)c1ccc(CN2CCCCC2)o1` (stereo not drawn), -1 (active); under `CC(C)c1nc(N2CCOCC2)c(C#N)c2c1CCCC2`, 0 (inactive). Under `CCN(CC)CCCNC(=O)c1cc(-c2ccc(Cl)c(Cl)c2)on1` stands -1 (active); under `O=C(Nc1ncc(Br)s1)C(Cc1ccccc1)n1cccc1` (stereo not drawn), 1 (active); under `COCCn1c(=S)[nH]c2cc(C(=O)N3CCN(c4ccc(F)cc4)CC3)ccc2c1=O`, 0 (inactive). Under `CCc1cccc(NC(=O)CSC2=NS(=O)(=O)c3ccccc32)c1` stands 1 (active); under `C=CCSc1nc2sc3c(c2c(=O)n1CC)CCc1ccccc1-3`, 1 (active); under `Cc1cc(C)nc(N2CCCC(C(=O)NCCc3ccc(F)cc3)C2)n1` (stereo not drawn), 0 (inactive).

`CNC(=S)N/N=C1\C(=O)c2cccc3cccc1c23`: the manual score is 1 (active). For `C=CCn1c(-c2cccs2)nc2ccccc21`, the manual score was 0 (inactive). Under `C/C(=N/NC(=S)Nc1ccccc1)c1ccc2c(c1)OCO2` stands 0 (inactive); under `CCN1CCN(C(=O)c2ccc3c(=O)n(C4CCCC4)c(=S)[nH]c3c2)CC1`, 0 (inactive). Under `CCOc1ccccc1OCCCCCc1c(C)n[nH]c1C` stands 0 (inactive); under `COc1cc(OC)c(NC(=O)CCNC(=O)Cn2cnc3ccccc3c2=O)cc1Cl`, 0 (inactive).

Take `COc1cc2c(cc1NC(=O)COc1ccccc1OC)oc1ccccc12`: the manual score is 0 (inactive). Take `COc1cc(OC)cc(C(=O)NC(=S)NCCc2ccccc2)c1`: the manual score was 0 (inactive). On to `Cc1ccc(C)c(NC(=S)NNC(=O)c2cc3c(s2)CCC(C)C3)c1` (stereo not drawn), for which the manual score was 1 (active). Under `C=C(C)CNC(=S)Nc1cccc2cnccc12` stands 0 (inactive); under `Cc1ccccc1C(=O)NNC(=S)NC(=O)c1ccccc1`, 1 (active). For the compound `COc1ccc(NC(=O)C(=O)NNC(=O)c2cccs2)c(OC)c1`, the manual score is 1 (active). For `Cc1sc2ncnc(SCc3ccco3)c2c1C` the value was 0 (inactive); for `CC(=O)Nc1ccc(C(=O)CSc2nc3ccc(C)cc3[nH]2)cc1`, 0 (inactive); for `O=C(NC(=S)NCc1ccccc1)c1ccccc1F`, 0.5 (inactive).

Regarding `O=C(COc1ccc(Cl)cc1Cl)Nc1ccccn1`, the manual score was 0 (inactive). Under `O=C(O)C1C2C=CC(C2)C1C(=O)NCCc1cccc(Cl)c1` (stereo not drawn) stands 0.5 (inactive); under `CN(C)c1nc(OCCNC(=O)COc2ccc(Cl)cc2Cl)nc(N2CCOCC2)n1`, -1 (active); under `CN1C(=O)c2oc3ccccc3c(=O)c2C1c1ccccn1` (stereo not drawn), 0 (inactive).
